14-3-3 Bad inh: disrupts binding of bovine 14-3-3 zeta to phospho-Bad peptide; P63103; TR-FRET 14-3-3zeta/Dy647-pBad peptide displacement, 1 h; inhibition, % at 21.7 µM; 220,000 tested, 0.71% active; AID 781;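 active = inhibition above about 70%, limit read from the data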;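 also: 0% = full 14-3-3 plus peptide FRET controls and 100% = background without 14-3-3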
Target sequence (P63103 whole entry, looked up): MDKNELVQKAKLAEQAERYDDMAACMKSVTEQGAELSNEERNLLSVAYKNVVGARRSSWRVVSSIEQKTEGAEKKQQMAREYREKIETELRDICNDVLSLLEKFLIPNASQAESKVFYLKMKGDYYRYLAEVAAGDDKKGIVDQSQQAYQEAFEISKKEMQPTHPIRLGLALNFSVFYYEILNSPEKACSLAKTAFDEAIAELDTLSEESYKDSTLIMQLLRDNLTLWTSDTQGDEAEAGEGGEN
Bim-Mcl-1: human Bim-Mcl-1 interaction inhibition. Bead-based flow cytometry, Bim peptide-Mcl-1 binding. inhibition, % at 10 µM. 190,000 tested, 0.1% active. AID 1009; in the data active = inhibition above about 40%;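 also: 0% = no compound tracer wells and 100% = peptide blocker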
Target sequence (Q07820 whole entry, looked up): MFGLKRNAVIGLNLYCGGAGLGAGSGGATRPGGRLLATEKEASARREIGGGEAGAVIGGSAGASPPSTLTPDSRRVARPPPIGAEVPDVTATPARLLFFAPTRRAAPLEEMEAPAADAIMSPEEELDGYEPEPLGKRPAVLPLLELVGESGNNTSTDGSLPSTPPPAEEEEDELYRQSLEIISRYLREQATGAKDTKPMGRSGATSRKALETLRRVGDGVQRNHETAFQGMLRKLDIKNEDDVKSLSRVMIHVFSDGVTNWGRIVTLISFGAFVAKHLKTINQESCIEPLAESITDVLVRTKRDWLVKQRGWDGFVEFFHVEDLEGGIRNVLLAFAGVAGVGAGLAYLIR
Mcl1-Noxa inh: disrupts binding of human Mcl-1 to Noxa peptide. Q07820. 220,000 tested, 1.5% active. TR-FRET Mcl-1/Noxa peptide binding, 2 h. inhibition, % at 21.7 µM;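 active = compounds that cut the protein-peptide binding signal by more than 50% relative to plate controls in a single-dose test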;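 also: His-tagged Mcl-1 with rhodamine Noxa BH3 peptide and terbium anti-His antibody; 0% = Mcl-1 plus Noxa peptide wells and 100% = peptide-only wells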
MCL1-BIM inh: inhibitors of human MCL1 binding to BIM-BH3 peptide. Q07820. GST-MCL1 / FITC-Bim-BH3 fluorescence polarization. inhibition, % at 10.9 µM. 320,000 tested, 0.68% active. AID 2057;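 active = inhibition above the mean inhibition of all tested compounds plus 3 SD, set per campaign, cut at about 40% in these data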;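 also: 0% = DMSO wells and 100% = unlabeled Bim-BH3 peptide control; higher means more loss of mP so more displacement of Bim peptide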
Mcl1-Bid inh: Mcl-1/Bid interaction inhibition; TR-FRET Mcl-1/Bid-Dy647 peptide binding, 1536-well; inhibition, % at 21.7 µM; 220,000 tested, 0.97% active; AID 1021;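 active = compounds that cut the binding signal by more than half at the single screening dose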;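 also: His-tagged Mcl-1 with europium anti-His antibody binding Bid BH3 peptide; 0% = Mcl-1 plus peptide wells and 100% = peptide-only wells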
An asterisk follows results filed as active; [ ] = another dose, or the depositor's remark. An excerpt weighted towards active compounds, which were near 2.5% of everything screened.

How did CC(=O)Nc1nc(Cn2nnc(-c3ccc4c(c3)OCO4)n2)nc(N(C)C)n1 do in these assays?
14-3-3 Bad inh: -8; Bim-Mcl-1: -1; Mcl1-Noxa inh: 20; MCL1-BIM inh: 3; Mcl1-Bid inh: -16

Results for COc1ccc(N2CCC(CNC(=O)Nc3ccccc3)C2)cc1 (stereo not given) ?
14-3-3 Bad inh: -1; Bim-Mcl-1: -5; Mcl1-Noxa inh: 82*; MCL1-BIM inh: 24; Mcl1-Bid inh: -44

How did CC(=O)Nc1sc(N/N=C/c2ccc(O)cc2)nc1-c1ccc(C)cc1 do in these assays?
14-3-3 Bad inh: 8; Mcl1-Noxa inh: 89*; MCL1-BIM inh: 2; Mcl1-Bid inh: -85

Results for O=C(O)c1ccc(N/N=C/c2cn(Cc3ccccc3F)c3ccccc23)cc1 ?
14-3-3 Bad inh: 5; Mcl1-Noxa inh: 59*; MCL1-BIM inh: 5; Mcl1-Bid inh: -2

How did CC1=Nc2cccc3cccc(c23)N1C do in these assays?
14-3-3 Bad inh: 7; Bim-Mcl-1: -3; Mcl1-Noxa inh: 61*; MCL1-BIM inh: 2; Mcl1-Bid inh: -38

What do the screens show for `COC(=O)c1ccc(N/N=C/c2cc([N+](=O)[O-])cc(OC)c2O)cc1`?
14-3-3 Bad inh: 19; Bim-Mcl-1: -2; Mcl1-Noxa inh: 61*; MCL1-BIM inh: 5; Mcl1-Bid inh: 12

Results for Oc1[nH]c(=S)sc1C=C1N=c2ccccc2=N1 ?
14-3-3 Bad inh: -11; Mcl1-Noxa inh: 17; MCL1-BIM inh: 4; Mcl1-Bid inh: -45

Results for COCCn1nnnc1C(c1ccc2ncccc2c1)N1CCN(c2ccccc2F)CC1 (stereo not given) ?
14-3-3 Bad inh: 76*; Bim-Mcl-1: 3; Mcl1-Noxa inh: 29; MCL1-BIM inh: 7; Mcl1-Bid inh: 33

What do the screens show for `CCOC(=O)c1c(S(=O)(=O)NCC(=O)Nc2cc(C)ccn2)c(C)n(C)c1C`?
MCL1-BIM inh: 1

Results for CCOC(=O)c1c(CSc2ccc(C)cc2)n(C)c2cc(Br)c(O)c(CN(C)C)c12 ?
14-3-3 Bad inh: -5; Bim-Mcl-1: 2; Mcl1-Noxa inh: 86*; MCL1-BIM inh: 3; Mcl1-Bid inh: 27

How did Cc1cc(C)nc(N(C#N)S(=O)(=O)c2ccccc2Cl)n1 do in these assays?
14-3-3 Bad inh: -8; Bim-Mcl-1: -4; Mcl1-Noxa inh: 24; MCL1-BIM inh: 2; Mcl1-Bid inh: 89*

Results for Cc1ccc(NC2=C(Cl)C(=O)OC2OC(=O)c2ccco2)c(C)c1 (stereo not given) ?
14-3-3 Bad inh: -11; Bim-Mcl-1: 4; Mcl1-Noxa inh: 16; MCL1-BIM inh: -6; Mcl1-Bid inh: 1

How did Cc1ccc(NC(=O)Nc2ccccc2)nc1 do in these assays?
MCL1-BIM inh: 2

Results for Nc1csnc1C(=O)O ?
14-3-3 Bad inh: 78*; Bim-Mcl-1: -1; Mcl1-Noxa inh: 20; MCL1-BIM inh: 7; Mcl1-Bid inh: -22

Results for COC(=O)c1ccc(COc2ccc(/C=N/Nc3nc(C)cc(=O)[nH]3)cc2)cc1 ?
14-3-3 Bad inh: 45; Mcl1-Noxa inh: 55*; MCL1-BIM inh: 0; Mcl1-Bid inh: 15

Results for COC1=C/C(=C/c2c(N)n3c(nc2=O)sc2cc(S(C)(=O)=O)ccc23)C=CC1=O ?
14-3-3 Bad inh: -9; Mcl1-Noxa inh: 54*; MCL1-BIM inh: -36; Mcl1-Bid inh: -9

What do the screens show for `Oc1ccc(C(c2nnnn2C2CCCC2)N2CCc3ccccc3C2)cc1` (stereo not given)?
14-3-3 Bad inh: 76*; Bim-Mcl-1: 1; Mcl1-Noxa inh: 25; MCL1-BIM inh: 11; Mcl1-Bid inh: -11

Results for Cc1ccc(NC(=O)CSC(C)c2nc3ccccc3c(=O)[nH]2)cc1 (stereo not given) ?
MCL1-BIM inh: -20

Results for Cc1ccc(SCC(=O)NCc2ccco2)cc1 ?
14-3-3 Bad inh: -5; Bim-Mcl-1: -8; Mcl1-Noxa inh: 4; MCL1-BIM inh: 3; Mcl1-Bid inh: -8

How did Cn1c(=NC(=O)c2ccccc2[N+](=O)[O-])sc2cc(S(C)(=O)=O)ccc21 do in these assays?
14-3-3 Bad inh: -11; Bim-Mcl-1: -3; Mcl1-Noxa inh: 0; MCL1-BIM inh: 7; Mcl1-Bid inh: -15

What do the screens show for `Cc1cccc(C(=O)Oc2ccc(/C=N/NC(=O)Cc3ccc([N+](=O)[O-])cc3)cc2)c1`?
14-3-3 Bad inh: 9; Bim-Mcl-1: -3; Mcl1-Noxa inh: 30; MCL1-BIM inh: -1; Mcl1-Bid inh: -13

What do the screens show for `NNc1nc2c(-c3ccc(Cl)cc3)nnn2c2ccccc12`?
14-3-3 Bad inh: 8; Bim-Mcl-1: -3; Mcl1-Noxa inh: 68*; MCL1-BIM inh: 15; Mcl1-Bid inh: 12

How did COc1ccc2[nH]c3nc(SCC(=O)NNC(=O)c4ccc(OC)c(OC)c4)nnc3c2c1 do in these assays?
14-3-3 Bad inh: -6; Bim-Mcl-1: 0; Mcl1-Noxa inh: -7; MCL1-BIM inh: 14; Mcl1-Bid inh: -16

What do the screens show for `CSc1nnc(C(C)(C)C)c(=O)n1/N=C/c1ccc(C(C)C)cc1`?
14-3-3 Bad inh: -1; Mcl1-Noxa inh: -25; MCL1-BIM inh: 3; Mcl1-Bid inh: -12

Results for O=[N+]([O-])c1ccc(O)c2ncccc12 ?
14-3-3 Bad inh: 0; Bim-Mcl-1: -1; Mcl1-Noxa inh: 73*; MCL1-BIM inh: 8; Mcl1-Bid inh: 6

Results for Cc1occc1C(=O)N/N=C/C=C/c1ccc(N(C)C)cc1 ?
MCL1-BIM inh: -16

Results for O=C(OC1CCc2ccccc2C1=O)c1ccccc1O (stereo not given) ?
14-3-3 Bad inh: -7; Bim-Mcl-1: 0; Mcl1-Noxa inh: 6; MCL1-BIM inh: 4; Mcl1-Bid inh: 54*

What do the screens show for `COC(=O)c1c(NC(=O)c2ccc(OC(C)C)cc2)sc2c1CC(C)(C)NC2(C)C`?
14-3-3 Bad inh: 5; Bim-Mcl-1: -4; Mcl1-Noxa inh: 6; MCL1-BIM inh: 9; Mcl1-Bid inh: -4

Results for Cc1cc(=O)oc2cc(OCc3ccc(C(=O)OCC(=O)NC4CCS(=O)(=O)C4)cc3)ccc12 (stereo not given) ?
14-3-3 Bad inh: 30; Mcl1-Noxa inh: 10; MCL1-BIM inh: 7; Mcl1-Bid inh: -24

How did CSc1ccccc1NC(=O)c1cc2ncc(Br)cn2n1 do in these assays?
14-3-3 Bad inh: 25; Bim-Mcl-1: -1; Mcl1-Noxa inh: 59*; MCL1-BIM inh: 12; Mcl1-Bid inh: -19

Results for O=C1NC(=Nc2ccc(O)cc2)S/C1=C/c1ccco1 ?
14-3-3 Bad inh: -11; Bim-Mcl-1: 0; Mcl1-Noxa inh: 47; MCL1-BIM inh: 14; Mcl1-Bid inh: -4

How did CCCN1CCN(c2nc(-c3cccs3)nc3ccccc23)CC1 do in these assays?
14-3-3 Bad inh: -8; Bim-Mcl-1: -2; Mcl1-Noxa inh: 53*; MCL1-BIM inh: 6; Mcl1-Bid inh: -11
